Consider 8 compounds from PubChem BioAssay (Tox21).

A short description of assay [1]: A CellTox Green Cytotoxicity Assay to monitor cytotoxicity in HEK293 cells - 32 hour (AID 1224881). Also: nearly all actives have a fitted effect of over 40% in size. In a few lines:
(§1)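 Each value comes from one timepoint of a single continuous run in which HEK293 cells with CellTox Green were exposed to compound for up to 40 h at 37 C, dye fluorescence rising with cell death.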

Assay [2] can be described thus: A CellTox Green Cytotoxicity Assay to monitor cytotoxicity in HepG2 cells - 0 hour (AID 1224882). Also: nearly all actives have a fitted effect of over 35% in size. A digest of the protocol: (§2)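 Continuous culture of HepG2 cells with a membrane-impermeant DNA dye; rising fluorescence marks dead cells. Compound exposure lasted up to 40 h at 37 C, with reads every 8 h from 0 h.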
Assay [3] can be described thus: qHTS RealTime-Glo MT Cell Viability Assay in HepG2 cells - 16 hour (AID 1224885). Also: nearly all actives have a fitted effect of over 50% in size. In a few lines: (§3)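 Compound treatment began 5 h after plating HepG2 cells (600/well) with NanoLuc luciferase and prosubstrate. Plates stayed at 37 C for 40 h; luminescence was captured at six time points, 0 h through 40 h.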
Assay [4] in a line: qHTS RealTime-Glo MT Cell Viability Assay in HEK293 cells - 24 hour (AID 1224886). Also: top concentration of the series differs between compounds; nearly all actives have a fitted effect of over 50% in size. A digest of the protocol:
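Quantitative high-throughput screen of the Tox21 10K library in HEK293: cells and RealTime-Glo reagents plated together, compound added at 5 h, luminescence monitored through 40 h at 37 C.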
(qHTS replaces the single test concentration by a dilution series.)

Assay [5] in a line: qHTS RealTime-Glo MT Cell Viability Assay in HEK293 cells - 8 hour (AID 1224887). Also: nearly all actives have a fitted effect of over 50% in size. Also: potency is read from the fitted curve at half-maximal effect. A digest of the protocol: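 qHTS format; HEK293 cells with NanoLuc/prosubstrate reagent, 37 C/5% CO2 for 5 h pre-dosing; compounds 23 nL in DMSO; luminescence at each time point reflects viable cells.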
Assay [6] is described as follows: qHTS RealTime-Glo MT Cell Viability Assay in HepG2 cells - 0 hour (AID 1224889). Also: nearly all actives have a fitted effect of over 50% in size. A digest of the protocol: as §3
Assay [7] can be described thus: A CellTox Green Cytotoxicity Assay to monitor cytotoxicity in HepG2 cells - 8 hour (AID 1224890). Also: nearly all actives have a fitted effect of over 45% in size. In a few lines: as §2
The nature of assay [8]: qHTS assay to identify small molecule antagonists of the estrogen receptor alpha (ER-alpha) signaling pathway using the BG1 cell line in the presence of 0.1 nM 17-beta-estradiol - cell viability counter screen (AID 1259241). Also: nearly all actives have a fitted effect of over 40% in size. A digest of the protocol: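 VM7Luc4E2 cells (endogenous ER-alpha, 4×ERE-luciferase), hormone-starved 5 days in charcoal-stripped FBS, were treated with compounds plus 0.1 nM 17beta-estradiol for 22 hr at 37C; viability read in same wells as CellTiter-Fluor live-cell protease fluorescence.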

The nature of assay [9]: qHTS assay to identify small molecule antagonists of the androgen receptor (AR) signaling pathway using the MDA cell line in the presence of 0.5 nM R1881 - cell viability counter screen (AID 1259242). Also: nearly all actives have a fitted effect of over 45% in size. A digest of the protocol: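 Fluorescence from CellTiter-Fluor, which reports protease activity of live cells, was read 30 min after reagent addition to MDA-kb2 cells that had been incubated 16 hr with compound and 0.5 nM R1881.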

For assay [10], the target named is Estrogen receptor (Homo sapiens) (UniProt P03372). Nature of the assay: qHTS assay to identify small molecule antagonists of the estrogen receptor alpha (ER-alpha) signaling pathway using the BG1 cell line in the presence of 0.1 nM 17-beta-estradiol (AID 1259244). Also: nearly all actives have a fitted effect of over 50% in size. A digest of the protocol:
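Quantitative high-throughput screen in VM7Luc4E2 cells: compound plus 0.1 nM E2 (final), 22 h, 37C, 5% CO2; ONE-Glo added, 30 min room temperature, luminescence measured.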

Assay [11] is described as follows: qHTS assay to identify small molecule phospholipidosis (PLD) inducers (AID 1259344; active = well fitted curve in the direction sought with a large enough effect; an effect the other way counts as inactive or inconclusive). In a few lines:
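Quantitative HTS in HepG2: compound plus LipidTOX Red dye for 24 h, paraformaldehyde fixation with Hoechst 33342, widefield high-content imaging; amiodarone as positive and DMSO as negative control.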

Assay [12] in a line: qHTS assay to identify small molecule HDAC inhibitors (AID 1259364). Also: nearly all actives have a fitted effect of over 45% in size. Also: potency is read from the fitted curve at half-maximal effect. A digest of the protocol: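 Endogenous HDAC class I/II activity was measured in wild-type HCT-116 cells by HDAC-Glo luminescence after 2 h compound treatment.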
Assay [13] can be described thus: qHTS assay to identify small molecule HDAC inhibitors - cell viability counter screen (AID 1259365). In a few lines: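 Wild-type HCT-116 cells were seeded at 1,500 per well, incubated overnight at 37 C, then exposed to compounds in DMSO for 2hr. Viability was read by CellTiter-Glo luminescence after 30min at room temperature.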
A short description of assay [14]: qHTS assay to identify small molecule agonists of the sonic hedgehog signaling (Shh) pathway - cell viability counter screen (AID 1259366). Also: nearly all actives have a fitted effect of over 50% in size. A digest of the protocol:
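NIH/3T3-derived 3T3 Gli1-Luc cells (stable Gli1-responsive firefly luciferase reporter) were seeded, rested 4 hr at 37 C/5% CO2, then exposed to compounds in DMSO for 24 hr; viability was read by CellTiter-Fluor fluorescence in the same wells.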

Assay [15] is described as follows: qHTS assay to identify small molecule antagonists of the sonic hedgehog signaling (Shh) pathway - cell viability counter screen (AID 1259367). Also: nearly all actives have a fitted effect of over 55% in size. A digest of the protocol: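 Seed 3T3 Gli1-Luc cells at 2,000 per well; incubate 4 hr; add compound in DMSO, then conditioned medium; incubate at 37C with 5% CO2; add CellTiter-Fluor after 23 hr; read fluorescence 1 hr later.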

The nature of assay [16]: qHTS assay to identify small molecule agonists of the sonic hedgehog signaling (Shh) pathway (AID 1259368; calls by dose curve; also: nearly all actives have a fitted effect of over 15% in size; also: potency is read from the fitted curve at half-maximal effect). In a few lines: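 Luminescent signal was taken as a measure of Gli1-controlled luciferase expression in stably transfected NIH/3T3-derived cells that had been treated for 24 hr with compounds delivered in DMSO.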
Assay [17] is described as follows: A CellTox Green Cytotoxicity Assay to monitor cytotoxicity in HEK293 cells - 8 hour (AID 1224884). Also: nearly all actives have a fitted effect of over 35% in size. In a few lines: as §1
Assay [18] can be described thus: A CellTox Green Cytotoxicity Assay to monitor cytotoxicity in HEK293 cells - 16 hour (AID 1224888). Also: nearly all actives have a fitted effect of over 35% in size. In a few lines: as §1
Assay [19] has as its target Androgen receptor (Homo sapiens) (UniProt P10275). Put plainly: qHTS assay to identify small molecule antagonists of the androgen receptor (AR) signaling pathway using the MDA cell line in the presence of 0.5 nM R1881 (AID 1259243). Also: nearly all actives have a fitted effect of over 50% in size. In a few lines:
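Inhibition of R1881 (0.5 nM final) induced reporter signal was measured in human MDA-kb2 cells; note the MMTV promoter also responds to GR. Exposure lasted 16 hr at 37C.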

A number with no mark means an inactive call. Inconclusive results are not listed. The source made the active and inactive calls. Unless noted, calls follow the shape of the dose curve; as a rule, active = well fitted curve in the direction sought with a large enough effect in the repeat runs; inconclusive = weak or mixed curves; inactive = no such curve, though single readings can be large; an effect the other way counts as inactive or inconclusive.

Sequence of Estrogen receptor (Homo sapiens) (P03372 whole entry, looked up): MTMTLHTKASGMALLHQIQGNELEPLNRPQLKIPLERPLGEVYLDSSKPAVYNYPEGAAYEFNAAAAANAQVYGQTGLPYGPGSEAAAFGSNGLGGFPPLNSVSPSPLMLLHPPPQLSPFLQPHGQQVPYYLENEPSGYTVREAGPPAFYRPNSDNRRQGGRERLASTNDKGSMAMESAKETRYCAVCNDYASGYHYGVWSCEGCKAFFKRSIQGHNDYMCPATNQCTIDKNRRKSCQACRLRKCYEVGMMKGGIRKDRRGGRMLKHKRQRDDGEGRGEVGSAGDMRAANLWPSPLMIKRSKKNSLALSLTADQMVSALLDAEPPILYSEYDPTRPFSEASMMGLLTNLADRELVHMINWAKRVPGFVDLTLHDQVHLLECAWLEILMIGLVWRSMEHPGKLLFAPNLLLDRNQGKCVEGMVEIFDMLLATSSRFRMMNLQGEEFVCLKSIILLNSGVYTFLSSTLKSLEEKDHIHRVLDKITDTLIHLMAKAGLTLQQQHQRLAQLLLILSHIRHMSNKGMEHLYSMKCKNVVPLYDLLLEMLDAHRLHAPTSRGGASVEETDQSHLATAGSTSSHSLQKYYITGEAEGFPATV
Sequence of Androgen receptor (Homo sapiens) (P10275 whole entry, looked up): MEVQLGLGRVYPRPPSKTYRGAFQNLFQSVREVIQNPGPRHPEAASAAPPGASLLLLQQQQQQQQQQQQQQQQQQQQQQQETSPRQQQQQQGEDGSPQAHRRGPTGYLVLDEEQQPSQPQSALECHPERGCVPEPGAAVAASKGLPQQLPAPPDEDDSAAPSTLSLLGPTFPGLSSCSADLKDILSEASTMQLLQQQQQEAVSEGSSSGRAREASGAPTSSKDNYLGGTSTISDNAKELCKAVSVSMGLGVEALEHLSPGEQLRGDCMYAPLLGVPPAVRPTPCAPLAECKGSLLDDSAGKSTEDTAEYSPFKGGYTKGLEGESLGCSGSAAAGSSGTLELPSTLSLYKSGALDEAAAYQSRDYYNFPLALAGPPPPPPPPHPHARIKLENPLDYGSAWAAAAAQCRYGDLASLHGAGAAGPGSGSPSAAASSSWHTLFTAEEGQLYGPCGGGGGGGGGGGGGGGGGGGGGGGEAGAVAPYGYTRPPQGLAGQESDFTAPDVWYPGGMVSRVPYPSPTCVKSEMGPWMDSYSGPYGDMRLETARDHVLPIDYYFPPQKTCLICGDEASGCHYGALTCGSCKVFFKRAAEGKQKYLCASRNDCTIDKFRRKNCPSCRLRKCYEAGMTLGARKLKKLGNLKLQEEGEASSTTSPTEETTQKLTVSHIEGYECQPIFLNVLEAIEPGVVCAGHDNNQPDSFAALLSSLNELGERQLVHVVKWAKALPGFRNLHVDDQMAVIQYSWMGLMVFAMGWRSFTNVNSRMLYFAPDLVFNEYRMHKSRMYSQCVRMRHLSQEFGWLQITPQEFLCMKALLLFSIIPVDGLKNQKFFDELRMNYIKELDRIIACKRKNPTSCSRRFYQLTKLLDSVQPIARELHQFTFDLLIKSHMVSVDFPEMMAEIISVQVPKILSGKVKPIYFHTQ

As for `CCOC(=O)[C@H](CCc1ccccc1)N[C@@H](C)C(=O)N(CC(=O)O)C1Cc2ccccc2C1`, the Potency entry in assay [1], in assay [2], in assay [3], in [4], in assay [5] and in assay [6] was “inactive” in each case. The Potency entry in [7], in assay [8], in assay [9], in assay [10], in [11] and in assay [12] was “inactive” throughout. Further, the Potency result in [13], in assay [14], in [15] and in [16] was “inactive” throughout.
Turning to `CCCCCCCCOc1ccc(C(=O)O)cc1`, the Potency result in [1], in assay [2], in [17], in [3], in [4] and in assay [5] was “inactive” throughout. Also, the Potency result in assay [6], in assay [9], in assay [13], in assay [14] and in assay [15] was “inactive” throughout.
Consider `Oc1cccc(Nc2ccccc2)c1`, for which the Potency result in assay [1], in [2], in [17], in assay [3], in [6] and in assay [7] was “inactive” each time. For the same compound, the Potency result in assay [8], in [9], in assay [10], in assay [12], in assay [13] and in assay [15] was “inactive” throughout. Also, in assay [16], the Potency result was “inactive”. Moreover, the Potency in assay [5] was 11.4 µM (active).
In the case of `CCOc1ccccc1O[C@H](c1ccccc1)[C@H]1CNCCO1`, the Potency result in [1], in assay [2], in assay [17], in assay [3], in assay [5] and in assay [18] was “inactive” in each case. Moreover, the Potency entry in assay [7], in assay [8], in assay [9], in assay [10], in assay [11] and in [12] was “inactive” each time. The Potency entry in assay [13] and in [16] was “inactive” each time.
On to `CCCCCCNC(=O)n1cc(F)c(=O)[nH]c1=O`, for which the Potency result in [1], in assay [2], in assay [3], in assay [4], in assay [5] and in assay [6] was “inactive” in each case. In addition, the Potency result in assay [7], in assay [8], in [9], in assay [11], in [12] and in assay [13] was “inactive” each time. Besides, the Potency entry in [14], in assay [15] and in [16] was “inactive” throughout.
For `O=Cc1c2ccccc2c(Cl)c2ccccc12`, the Potency result in assay [1], in assay [2], in assay [17], in [3], in assay [5] and in assay [18] was “inactive” each time. Further, the Potency entry in [6], in assay [8], in assay [10], in [12], in assay [13] and in [14] was “inactive” throughout. Also, the Potency result in [15] and in [16] was “inactive” in each case.
`CS(=O)(=O)c1ccc(-c2cn3ccccc3n2)cc1`: the Potency result in [1], in assay [2], in assay [17], in [18], in assay [6] and in [7] was “inactive” each time. In addition, the Potency entry in [8], in assay [9], in assay [19], in assay [10] and in assay [14] was “inactive” throughout. The Potency in [12] was 2.11 µM (active); in assay [16] it was 11.9 µM (active).
For `O=C(O)CCC(=O)C(=O)O`, the Potency entry in assay [1], in [2], in assay [17], in [3], in assay [4] and in [5] was “inactive” throughout. Also, the Potency result in [18], in assay [6], in assay [8], in assay [9], in assay [10] and in assay [11] was “inactive” throughout. The Potency entry in [12], in assay [13], in [14], in [15] and in [16] was “inactive” each time.
